Measured values reported in PubChem BioAssay AID1159580 (chemical genetic matrix, 2015).
Several values for one entry are separate records, joined by “and”; a condition that tells them apart may be missing. Identical values can stand only once. About 2,000 (36%) of roughly 5,500 compounds were called active. About 18% were inconclusive and are not listed. No stated cut-off is given here; in the data, active means normalized growth mostly below about 0.91 (no sharp cut-off); inconclusive means no clear call, values can overlap the other calls; inactive means mostly above about 0.92. This is one part of the list.

Experiment: chemical genetic growth profiling, strain panel (AID 1159580);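 further: tested at 20 µM; growth read once vehicle control cultures reached saturation at 30 °C; 1 = growth at the plate median or of vehicle wells; lower values mean less growth of the strain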
Details: S. cerevisiae deletion strains, growth OD

Measured: normalized growth

CN1CCN(CC(=O)N2c3ccccc3C(=O)Nc3cccnc32)CC1
inactive: locus YAL013W, strain DEP1, active compounds read low 1.01 | locus YAL021C, strain ccr4, active compounds read low 0.991 | locus YAL026C, strain drs2, active compounds read low 1.03 | locus YAL030W, strain snc1, active compounds read low 0.999 | locus YAL040C, strain CLN3, active compounds read low 0.963 | locus YBL061C, strain skt5, active compounds read low 1.01 | locus YBR009C, strain hhf1, active compounds read low 0.999 | locus YBR021W, strain FUR4, active compounds read low 1.02 | locus YBR023C, strain chs3, active compounds read low 1.01 | locus YBR171W, strain sec66, active compounds read low 1.02 | locus YBR229C, strain ROT2, active compounds read low 1.01 | locus YBR231C, strain swc5, active compounds read low 1.01 | locus YBR279W, strain paf1, active compounds read low 1.01 | locus YCL011C, strain gbp2, active compounds read low 1.02 | locus YCL016C, strain dcc1, active compounds read low 1 | locus YCL029C, strain bik1, active compounds read low 1.02 | locus YCL061C, strain MRC1 (second series), active compounds read low 0.981 | locus YCL061C, strain MRC1, active compounds read low 1.02 | locus YCL069W, strain vba3, active compounds read low 1.03 | locus YCR088W, strain abp1, active compounds read low 1.01 | locus YDL005C, strain med2, active compounds read low 0.999 | locus YDL035C, strain GPR1, active compounds read low 1.02 | locus YDL040C, strain nat1, active compounds read low 0.992 | locus YDL074C, strain BRE1, active compounds read low 1.05 | locus YDL101C, strain DUN1, active compounds read low 1.02 | locus YDL134C, strain PPH21, active compounds read low 0.991 | locus YDL185W, strain tfp1, active compounds read low 1 | locus YDL192W, strain arf1, active compounds read low 1.01 | locus YDR001C, strain nth1, active compounds read low 1.01 | locus YDR069C, strain doa4, active compounds read low 0.989 | locus YDR101C, strain arx1, active compounds read low 1 | locus YDR137W, strain rgp1, active compounds read low 1.02 | locus YDR150W, strain NUM1, active compounds read low 1.01 and 1 | locus YDR159W, strain sac3, active compounds read low 1.01 | locus YDR162C, strain NBP2, active compounds read low 1.01 | locus YDR195W, strain ref2 0.999 | locus YDR297W, strain sur2, active compounds read low 1.01 | locus YDR318W, strain mcm21, active compounds read low 1.02 | locus YDR334W, strain swr1, active compounds read low 1.04 | locus YDR335W, strain msn5, active compounds read low 1.04 | locus YDR363W, strain ESC2, active compounds read low 1.02 | locus YDR388W, active compounds read low 1.02 | locus YDR392W, strain spt3, active compounds read low 1.01 | locus YDR502C, strain sam2, active compounds read low 1.02 | locus YEL003W, strain gim4, active compounds read low 1.01 | locus YEL037C, strain rad23, active compounds read low 1.01 | locus YEL061C, strain CIN8 (second series), active compounds read low 1.03 | locus YEL061C, strain CIN8, active compounds read low 1.01 | locus YER002W, strain NOP16, active compounds read low 0.986 | locus YER015W, strain faa2, active compounds read low 1.02 | locus YER016W, strain bim1, active compounds read low 0.997 | locus YER110C, active compounds read low 1.02 | locus YER111C, strain swi4, active compounds read low 1.02 | locus YER155C, strain BEM2 (second series), active compounds read low 1.08 | locus YER155C, strain BEM2, active compounds read low 1.01 | locus YER167W, strain BCK2, active compounds read low 1.02 | locus YFR010W, strain ubp6, active compounds read low 1.02 | locus YGL078C, strain dbp3, active compounds read low 1.01 | locus YGL086W, strain mad1, active compounds read low 1.01 | locus YGL167C, strain pmr1, active compounds read low 1.01 | locus YGL173C, strain kem1, active compounds read low 1.06 | locus YGL227W, strain vid30, active compounds read low 1.02 | locus YGL240W, strain doc1, active compounds read low 1.02 | locus YGL248W, strain PDE1, active compounds read low 1.01 | locus YGL253W, strain hxk2, active compounds read low 1.01 | locus YGR078C, strain PAC10, active compounds read low 1.02 | locus YGR135W, strain pre9, active compounds read low 1.01 | locus YGR229C, strain SMI1, active compounds read low 1.01 and 0.968 | locus YGR252W, strain gcn5, active compounds read low 0.995 | locus YHR013C, strain ard1, active compounds read low 1.03 | locus YHR027C, strain rpn1, active compounds read low 1.01 | locus YHR030C, strain SLT2, active compounds read low 1.01 and 0.978 | locus YHR079C, strain IRE1 (second series), active compounds read low 1.02 | locus YHR079C, strain IRE1, active compounds read low 0.986 | locus YHR094C, strain hxt1, active compounds read low 1.02 | locus YHR129C, strain ARP1, active compounds read low 0.995 | locus YHR142W, strain chs7, active compounds read low 1.04 | locus YHR200W, strain rpn10, active compounds read low 1.01 | locus YIL066C, strain RNR3, active compounds read low 1.01 | locus YIL073C, strain SPO22, active compounds read low 1.02 | locus YIL125W, strain kgd1, active compounds read low 1.01 | locus YIR030C, strain dcg1, active compounds read low 1.01 | locus YJL092W, strain hpr5, active compounds read low 1.02 | locus YJL095W, strain BCK1 (second series), active compounds read low 0.991 | locus YJL095W, strain BCK1, active compounds read low 1.04 and 0.99 | locus YJL115W, strain asf1, active compounds read low 1.01 | locus YJL129C, strain trk1, active compounds read low 1.03 | locus YJL134W, strain LCB3, active compounds read low 1.01 | locus YJL154C, strain vps35, active compounds read low 1.01 | locus YJL164C, strain tpk1, active compounds read low 1.01 | locus YJL166W, strain qcr8, active compounds read low 1.03 | locus YJL168C, strain set2, active compounds read low 1.02 | locus YJL187C, strain SWE1 (second series), active compounds read low 1.01 | locus YJR043C, strain POL32, active compounds read low 1.01 | locus YJR066W, strain TOR1, active compounds read low 0.926
